Inconclusive results are not listed. The source made the active and inactive calls. Unless noted, the call rests on the fitted dose curve; in most records, active means well fitted curve in the direction sought with a large enough effect in the repeat runs; inconclusive means weak or mixed curves; inactive means flat fitted curve, though single readings scatter.
How the values were obtained:
[1] = qHTS assay to test for compound auto fluorescence at 460 nm (blue) in HEK293 cell free culture (AID 720681)
In short: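 Test compounds were pinned into cell-free culture medium (DMEM with 10% FBS) and fluorescence was read directly at Ex/Em 405/460 nm. Signals were expressed as fluorescence equivalents of triamterene, with DMSO vehicle as control.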

[2] = qHTS assay to test for compound auto fluorescence at 535 nm (green) in HEK293 cell free culture (AID 720682)
In short: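 DMEM + 10% FBS, cell-free; cpd or DMSO pinned in; Ex485/Em535 read; output as fluorescein-equivalent signal.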

[3] = qHTS assay to test for compound auto fluorescence at 590 nm (red) in HEK293 cell free culture (AID 720683)
In short: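 Tox21 10K library compounds were pinned into cell-free DMEM with 10% FBS and fluorescence was read at excitation 540 nm. Activity is expressed as Rose Bengal sodium equivalency.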

[4] = qHTS assay to test for compound auto fluorescence at 590 nm (red) in HepG2 cell free culture (AID 720684)
In short: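 Ex 540 / Em 590 nm read of compound in cell-free MEM (10% FBS). Rose Bengal sodium reference.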

[5] = qHTS assay to test for compound auto fluorescence at 460 nm (blue) in HepG2 cell free culture (AID 720685)
In short: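 Cell-free plates of MEM plus 10% FBS received 23 nL compound or DMSO vehicle; blue-channel (405/460 nm) intensity scored against triamterene as reference fluorophore.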

[6] = qHTS assay to test for compound auto fluorescence at 535 nm (green) in HepG2 cell free culture (AID 720686)
[7] = qHTS assay to test for compound auto fluorescence at 460 nm (blue) in HepG2 cells (AID 720687)
In short: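 Cells (2,000/well in MEM with 10% FBS) attached overnight at 37 C, then were exposed to compound or DMSO for 1 hr at 37 C, 5% CO2. Fluorescence read at Ex/Em 405/460 nm, expressed as triamterene-equivalent signal.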

[8] = qHTS assay to test for compound auto fluorescence at 535 nm (green) in HEK293 cells (AID 720680)
[9] = target: Glucocorticoid receptor (Homo sapiens) (UniProt P04150); experiment: qHTS assay to identify small molecule agonists of the glucocorticoid receptor (GR) signaling pathway (AID 720691; active means well fitted activation curve with a large enough effect in the signal ratio in the repeat runs, not every such curve was filed as active; the % refers to the signal ratio)
Chain of Glucocorticoid receptor (Homo sapiens) (P04150 whole entry, looked up): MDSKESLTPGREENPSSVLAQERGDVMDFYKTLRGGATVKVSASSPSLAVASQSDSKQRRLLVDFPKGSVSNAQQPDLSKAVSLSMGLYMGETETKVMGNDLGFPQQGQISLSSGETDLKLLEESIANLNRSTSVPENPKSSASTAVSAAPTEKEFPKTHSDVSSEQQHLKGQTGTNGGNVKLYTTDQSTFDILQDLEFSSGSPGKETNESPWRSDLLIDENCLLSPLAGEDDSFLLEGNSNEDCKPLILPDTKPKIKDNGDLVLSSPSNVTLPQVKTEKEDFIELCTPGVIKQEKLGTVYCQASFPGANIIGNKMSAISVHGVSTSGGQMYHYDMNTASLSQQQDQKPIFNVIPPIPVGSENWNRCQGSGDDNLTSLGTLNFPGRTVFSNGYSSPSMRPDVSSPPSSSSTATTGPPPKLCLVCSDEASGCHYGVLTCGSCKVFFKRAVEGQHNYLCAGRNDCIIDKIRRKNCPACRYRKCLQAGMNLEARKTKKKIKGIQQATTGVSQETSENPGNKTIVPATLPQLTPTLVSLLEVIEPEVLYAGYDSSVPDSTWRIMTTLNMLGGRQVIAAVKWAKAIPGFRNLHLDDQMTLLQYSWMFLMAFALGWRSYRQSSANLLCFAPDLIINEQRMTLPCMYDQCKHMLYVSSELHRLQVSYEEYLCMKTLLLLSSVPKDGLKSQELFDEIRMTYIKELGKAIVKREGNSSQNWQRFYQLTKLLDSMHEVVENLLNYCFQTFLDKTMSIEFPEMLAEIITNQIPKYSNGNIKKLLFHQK
In short: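 Agonist-mode qHTS in HeLa cells stably expressing a glucocorticoid-response-element beta-lactamase reporter. Fluorescence intensity read with FRET substrate (2 h, room temperature) after 18 h compound treatment at 37 C.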

[10] = target: Glucocorticoid receptor (Homo sapiens) (UniProt P04150); experiment: qHTS assay to identify small molecule antagonists of the glucocorticoid receptor (GR) signaling pathway (AID 720692; active means well fitted inhibition curve with a large enough effect in the signal ratio in the repeat runs, not every such curve was filed as active; the % refers to the signal ratio; further: potency means the concentration at half of the fitted maximal effect)
In short: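 Inhibition of dexamethasone-driven (5 nM final) beta-lactamase expression was measured in GRE-reporter HeLa cells over 18 h at 37C. Fluorescence was read after 2 h with the B/G FRET substrate at room temperature.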

Measured: Potency

NC(=O)N1c2ccccc2C=Cc2ccccc21
not listed: [8] | [9] | [10]
inactive: all other assays above

CCn1cc(C(=O)O)c(=O)c2ccc(C)nc21
not listed: [8] | [9] | [10]
inactive: all other assays above

CC(=O)c1ccc(S(=O)(=O)NC(=O)NC2CCCCC2)cc1
inactive: all assays above

Cn1cnc2c1c(=O)[nH]c(=O)n2C
inactive: all assays above

Cc1cccc2ccccc12
not listed: [8] | [9] | [10]
inactive: all other assays above

OCCCc1ccccc1
inactive: all assays above

C/C=C/c1ccc(O)c(OC)c1
not listed: [8] | [9] | [10]
inactive: all other assays above

CC1=C(/C=C/C(C)=C/C=C/C(C)=C/C(=O)O)C(C)(C)CCC1
active: [10] 54.9 µM
not listed: [9]
inactive: all other assays above

Nc1ccc(N=Nc2ccccc2)c(N)n1
not listed: [8] | [9] | [10]
inactive: all other assays above

C=C(C)OC(C)=O
inactive: all assays above

Cc1cccc(Nc2cc(Cl)nc(SCC(=O)O)n2)c1C
inactive: all assays above

O=C(O)Cc1cccc2ccccc12
not listed: [8] | [9] | [10]
inactive: all other assays above

CCCCC/C(C=O)=C\c1ccccc1
not listed: [8]
inactive: all other assays above

NC(=O)OCC(COC(N)=O)c1ccccc1
not listed: [8]
inactive: all other assays above

CN(C)Cc1cc(CN(C)C)c(O)c(CN(C)C)c1
not listed: [8]
inactive: all other assays above

COc1ccccc1O
not listed: [8]
inactive: all other assays above

CC(C)=CCC/C(C)=C/CO
not listed: [8]
inactive: all other assays above

CC1=NN(c2ccccc2)C(=O)C1
not listed: [8]
inactive: all other assays above

Cc1c(N(C)C)c(=O)n(-c2ccccc2)n1C
not listed: [8]
inactive: all other assays above

COc1ccccc1NC(=O)CC(C)=O
not listed: [8] | [9] | [10]
inactive: all other assays above

CC(O)COc1ccccc1 (stereo unspecified)
not listed: [8]
inactive: all other assays above

Oc1cccc(O)c1
not listed: [8]
inactive: all other assays above

C#C[C@]1(O)CC[C@H]2[C@@H]3CCC4=CC(=O)CC[C@@H]4[C@H]3CC[C@@]21CC
not listed: [8] | [10]
inactive: all other assays above

NC(=O)N/N=C/c1ccc([N+](=O)[O-])o1
not listed: [8]
inactive: all other assays above

C1CNCCN1
not listed: [8]
inactive: all other assays above

NC(=O)c1ccc([N+](=O)[O-])cc1Cl
not listed: [8]
inactive: all other assays above

CCCCCCCCOc1ccc(C(=O)c2ccccc2)c(O)c1
not listed: [8] | [9] | [10]
inactive: all other assays above

COC(=O)c1ccc(O)cc1
not listed: [8]
inactive: all other assays above

CC(C)Cc1ccc(C(C)C(=O)O)cc1 (stereo unspecified)
not listed: [8]
inactive: all other assays above

O=C(OCc1ccccc1)c1ccccc1
not listed: [8]
inactive: all other assays above

CCCCCCCCCCCCCCCCCC(=O)OCC(O)CO (stereo unspecified)
not listed: [8]
inactive: all other assays above

CC(=O)OC/C=C(C)/C=C/C=C(C)/C=C/C1=C(C)CCCC1(C)C
not listed: [8] | [9] | [10]
inactive: all other assays above

CCCCOC(=O)CCCCCCCCC(=O)OCCCC
not listed: [8]
inactive: all other assays above

CCCCCCCC(=O)OCC(O)CO (stereo unspecified)
not listed: [8]
inactive: all other assays above

O=c1cc[nH]c(=O)[nH]1
not listed: [8]
inactive: all other assays above

COCCOCCOC
not listed: [8] | [9] | [10]
inactive: all other assays above

COc1cc2c(c(OC)c1OC)-c1ccc(OC)c(=O)cc1[C@@H](NC(C)=O)CC2
not listed: [8] | [10]
inactive: all other assays above

O=C(O)CN(CC(=O)O)CC(=O)O
not listed: [8]
inactive: all other assays above

COCC(C)N (stereo unspecified)
not listed: [8]
inactive: all other assays above

CC(=O)Oc1ccccc1C(=O)O
not listed: [8]
inactive: all other assays above

COC1=CC(=O)C[C@@H](C)[C@]12Oc1c(Cl)c(OC)cc(OC)c1C2=O
not listed: [8]
inactive: all other assays above

COc1ccc(C(=O)c2ccccc2)c(O)c1
not listed: [8]
inactive: all other assays above
